The values that follow come from PubChem BioAssay (EPA / NIEHS).

A word on the AC50: it is the midpoint of the concentration-response curve, whichever way the signal moves.

Test [1] deals with Hepatocyte nuclear factor 4-alpha (Homo sapiens) (UniProt P41235). As to the kind of experiment: ATG_HNF4a_TRANS: Attagene TRANS-FACTORIAL HepG2 Assay for human Hepatocyte Nuclear Factor 4 alpha (HNF4a) (AID 2282982; active = hit-call score of the fitted dose curve at least 0.9, where 1 is the maximum). To be noted: HepG2 HNF4a transactivation reporter, mRNA readout. In outline:
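Using HepG2 liver cells transfected with GAL4-UAS reporter units, chemical-induced mRNA increases were assessed after 24 hours. Fluorescent RT-PCR fragments were separated by capillary electrophoresis and compared with DMSO negative controls.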

Test [2] can be described thus: ATG_M_06_TRANS: Attagene TRANS-FACTORIAL HepG2 Assay for M06 Transcription Factor (Internal Marker) (AID 2282983; active = hit-call score of the fitted dose curve at least 0.9, where 1 is the maximum). Conditions: HepG2 Attagene TRANS M06 internal marker reporter. In outline: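 Background control endpoint: reporter mRNA from transiently transfected HepG2 after 24 h dosing, detected by RT-PCR with capillary electrophoresis fluorescence. Analysed for gain versus DMSO.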

The nature of test [3]: ATG_M_32_TRANS: Attagene TRANS-FACTORIAL HepG2 Assay for M32 Transcription Factor (Internal Marker) (AID 2282984; active = hit-call score of the fitted dose curve at least 0.9, where 1 is the maximum;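 also: transcript level of a background control reporter unit measured by RT-PCR and capillary electrophoresis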). To be noted: HepG2 Attagene TRANS M32 internal marker reporter. An outline of the steps: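 Fluorescence-detected mRNA induction, HepG2 liver cells, 24 h after dosing. Multiple GAL4-UAS reporter units introduced by transient transfection; background-control endpoint analysed for gain of signal against DMSO.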

Test [4] addresses Nuclear receptor subfamily 4 group A member 2 (Homo sapiens) (UniProt P43354). Nature of the test: ATG_NURR1_TRANS: Attagene TRANS-FACTORIAL HepG2 Assay for human Nuclear Receptor Related Protein 1 (NURR1) (AID 2282985; active = hit-call score of the fitted dose curve at least 0.9, where 1 is the maximum). Conditions: HepG2 Attagene TRANS reporter, mRNA readout. An outline of the steps: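 Chimeric NR-Gal4 proteins were expressed in human HepG2 cells bearing GAL4-UAS reporter units, and induced reporter mRNA was quantified 24 h post-dosing by RT-PCR and capillary electrophoresis.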

Test [5] addresses Transcriptional activator Myb (Homo sapiens) (UniProt P10242). Nature of the test: ATG_Myb_CIS: Attagene CIS-FACTORIAL HepG2 Assay for human Myeloblastosis (Myb) Proto-Oncogene Transcription Factor (AID 2282986). To be noted: HepG2 Attagene CIS-FACTORIAL Myb reporter transcription; actives raise or lower the signal. In outline: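 Reporter mRNA is quantified by RT-PCR and capillary electrophoresis 24 h after dosing HepG2 cells transfected with cis-regulated reporter units, which track endogenous transcription factor activity. Gain and loss of signal are fitted versus DMSO baseline.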

Test [6] has as its target Nuclear respiratory factor 1 (Homo sapiens) (UniProt Q16656). As to the kind of experiment: ATG_NRF1_CIS: Attagene CIS-FACTORIAL HepG2 Assay for human Nuclear Respiratory Factor 1 (NRF1) Orphan Gene (AID 2282987). To be noted: HepG2 NRF1 cis-element reporter, Attagene multiplex; actives raise or lower the signal. In outline:
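Endogenous NRF1-driven reporter transcription in transfected HepG2 cells after 24 h treatment. Readout: RT-PCR products, 6-FAM labelled and resolved by capillary electrophoresis; changes fitted both directions relative to DMSO.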

Test [7] can be described thus: ATG_NFI_CIS: Attagene CIS-FACTORIAL HepG2 Assay for human Nuclear Factor I (NFI) (AID 2282989). To be noted: HepG2 cis-regulatory reporter, NFI response element transcription; actives raise or lower the signal. An outline of the steps: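 HepG2, transient MRTU, 24 h exposure; RNA→cDNA→PCR→FAM label→HpaI→CE fluorescence. Bidirectional fit, DMSO = baseline.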
Test [8] deals with Myc proto-oncogene protein (Homo sapiens) (UniProt P01106). As to the kind of experiment: ATG_Myc_CIS: Attagene CIS-FACTORIAL HepG2 Assay for human Myelocytomatosis (Myc) Proto-Oncogene Transcription Factor (AID 2282990). To be noted: HepG2, Attagene cis-reporter transcription factor activity; actives raise or lower the signal. An outline of the steps:
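DMSO-normalised, bidirectionally fitted reporter mRNA signal. HepG2 cells transfected with cis reporter constructs, treated 24 h; transcripts detected by RT-PCR, 6-FAM primer extension and CE.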

Test [9] is described as follows: ATG_NF_kB_CIS: Attagene CIS-FACTORIAL HepG2 Assay for human Nuclear Factor Kappa B (NF-kB) (AID 2282991). To be noted: HepG2 Attagene cis-factorial NF-kB reporter mRNA; actives raise or lower the signal. An outline of the steps:
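Readout is reporter transcript level, gain or loss versus DMSO, measured 24 h post-dose via RT-PCR, fluorescent labelling and capillary electrophoresis. Human HepG2 liver cells carried transiently transfected CIS reporter constructs reflecting endogenous factors.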

The nature of test [10]: ATG_NRF2_ARE_CIS: Attagene CIS-FACTORIAL HepG2 Assay for human Nuclear Factor Erythroid 2 Related Factor 2 (NFR2) response to Antioxidant Response Elements (ARE) (AID 2282992).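 As to AC50: reporter mRNA level measured by RT-PCR and capillary electrophoresis fluorescence.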 To be noted: HepG2 Attagene ARE/NRF2 reporter, transcription factor activity; actives raise or lower the signal. An outline of the steps:
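Readout: reporter mRNA quantified by RT-PCR plus FAM-labelled primer extension, HpaI digestion and capillary electrophoresis, 24 h after dosing transfected HepG2 cells. Gain or loss of signal is fitted bidirectionally against DMSO baseline.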

The nature of test [11]: BSK_3C_TissueFactor: BioMAP Diversity Plus: 3C Assay for Tissue Factor Biomarker Activity (AID 2282997). To be noted: BioMAP 3C HUVEC, tissue factor biomarker readout; actives raise or lower the signal. An outline of the steps: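 After a 24 h chemical exposure of primary human umbilical vein endothelial cells, Tissue Factor levels were quantified by ELISA.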
The nature of test [12]: BSK_3C_uPAR: BioMAP Diversity Plus: 3C Assay for Urokinase-type plasminogen activator receptor (uPAR) Biomarker Activity (AID 2282998). Conditions: BioMAP 3C HUVEC, uPAR biomarker ELISA; actives raise or lower the signal. In outline: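 Dose primary human umbilical vein endothelial cells, incubate 24 h, measure cell-surface uPAR by ELISA, then fit the signal in both directions against the DMSO negative control.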
In general terms: ELISA stands for enzyme-linked immunosorbent assay.

Test [13] can be described thus: BSK_4H_Eotaxin3: BioMAP Diversity Plus: 4H Assay for Eotaxin 3 Biomarker Activity (AID 2283000).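 As to outcome: CCL26 protein level quantified by ELISA in parallel with SRB cytotoxicity check.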 To be noted: primary human endothelial cells (HUVEC); actives raise or lower the signal. An outline of the steps: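 Chemicals were added to human umbilical vein endothelium cultures, and Eotaxin-3 was quantified by ELISA at 24 h. Values were derived by bidirectional fitting with DMSO serving as negative control and activity baseline.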

Test [14] deals with human Peroxisome Proliferator-activated Receptor alpha (PPARa), PPARA (gene 5465) (UniProt Q07869). As to the kind of experiment: ATG_PPARa_TRANS: Attagene TRANS-FACTORIAL HepG2 Assay for human Peroxisome Proliferator-activated Receptor alpha (PPARa) (AID 2283001; active = hit-call score of the fitted dose curve at least 0.9, where 1 is the maximum;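 as to AC50: potency for gain of reporter signal over DMSO so agonist or activator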). An outline of the steps:
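Exposure: 24 h, transiently transfected HepG2 cells. Endpoint: GAL4-UAS reporter mRNA, RT-PCR with capillary electrophoresis fluorescence. Baseline: DMSO; increases fitted.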

Read-out in test [15]: Intercellular Adhesion Molecule 1 (ICAM1), ICAM1 (gene 3383)
As to the kind of experiment: BSK_3C_ICAM1: BioMAP Diversity Plus: 3C Assay for Intercellular Adhesion Molecule 1 (ICAM1) Biomarker Activity (AID 2283003). Conditions: primary human endothelial cells (HUVEC); actives raise or lower the signal. In outline: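 Using DMSO as baseline, bidirectional curve fitting was applied to ICAM-1 ELISA signals from HUVEC in the 3C system, measured 24 h after compound addition.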

Test [16] can be described thus: ATG_Oct_MLP_CIS: Attagene CIS-FACTORIAL HepG2 Assay for human Octamer-Binding Transcription Factor (Oct) (AID 2282993). Conditions: HepG2 Attagene cis-factorial Oct reporter, mRNA; actives raise or lower the signal. In outline: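 Multiplexed cis-reporter assay in human liver HepG2 cells, 24 h incubation. Reporter RNA amplified and labelled, then resolved by capillary electrophoresis; DMSO serves as negative control and baseline.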

Test [17] concerns the target Cellular tumor antigen p53 (Homo sapiens) (UniProt P04637). Nature of the test: ATG_p53_CIS: Attagene CIS-FACTORIAL HepG2 Assay for human p53 Transcription Factor (AID 2282994). Conditions: HepG2 p53 cis-element reporter, Attagene mRNA; actives raise or lower the signal. In outline: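 Read-out: reporter mRNA by RT-PCR plus capillary electrophoresis with fluorescence detection. Human HepG2 liver cells carried transfected multi-reporter cis-element constructs, dosed 24 h. Gain or loss of signal fitted bidirectionally against DMSO control.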

The nature of test [18]: BSK_3C_VCAM1: BioMAP Diversity Plus: 3C Assay for Vascular cell adhesion molecule 1 (VCAM1) Biomarker Activity (AID 2282999). Conditions: BioMAP 3C HUVEC, VCAM1 ELISA, cytokine-stimulated; actives raise or lower the signal. In outline: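 Vascular primary endothelium (human umbilical vein) was exposed to chemicals and assayed 24 h later. VCAM-1 levels came from ELISA, with DMSO serving as baseline for bidirectional fitting.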

The target of test [19] is human Peroxisome Proliferator-activated Receptor delta (PPARd), PPARD (gene 5467) (UniProt Q03181). As to the kind of experiment: ATG_PPARd_TRANS: Attagene TRANS-FACTORIAL HepG2 Assay for human Peroxisome Proliferator-activated Receptor delta (PPARd) (AID 2283002; active = hit-call score of the fitted dose curve at least 0.9, where 1 is the maximum). An outline of the steps:
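Measured quantity: GAL4-UAS reporter transcript induction in HepG2 after 24 h chemical dosing, with NR-Gal4 chimeras supplied by transient transfection. Detection by RT-PCR and capillary electrophoresis; upward fit against DMSO.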

The structures appear in SMILES notation. Inconclusive results are not listed. Some structures have more than one record in an assay (separate samples or runs), and their calls can disagree. Activity calls are given as the source filed them. The calls were made as follows, unless noted: active = hit-call score of the fitted dose curve at least 0.9, where 1 is the maximum; inactive = score below 0.9.

Sequence of Nuclear receptor subfamily 4 group A member 2 (Homo sapiens) (P43354 whole entry, looked up, the tested form may be a part): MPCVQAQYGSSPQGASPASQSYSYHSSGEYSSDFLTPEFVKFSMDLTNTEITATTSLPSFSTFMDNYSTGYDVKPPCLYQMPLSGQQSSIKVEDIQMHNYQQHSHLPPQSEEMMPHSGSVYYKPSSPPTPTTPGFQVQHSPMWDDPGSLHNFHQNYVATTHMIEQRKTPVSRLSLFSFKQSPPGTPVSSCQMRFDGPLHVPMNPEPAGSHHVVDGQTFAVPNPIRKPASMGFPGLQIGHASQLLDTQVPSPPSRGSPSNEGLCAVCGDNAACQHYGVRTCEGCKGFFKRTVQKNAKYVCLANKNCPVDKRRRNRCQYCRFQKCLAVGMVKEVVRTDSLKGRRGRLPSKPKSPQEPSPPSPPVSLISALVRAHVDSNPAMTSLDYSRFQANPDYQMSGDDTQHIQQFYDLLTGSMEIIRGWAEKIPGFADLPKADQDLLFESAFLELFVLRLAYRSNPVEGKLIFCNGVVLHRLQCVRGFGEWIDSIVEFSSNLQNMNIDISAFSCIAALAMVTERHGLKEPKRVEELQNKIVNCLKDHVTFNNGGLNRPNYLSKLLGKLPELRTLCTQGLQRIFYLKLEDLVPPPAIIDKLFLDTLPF
Sequence of Transcriptional activator Myb (Homo sapiens) (P10242 whole entry, looked up): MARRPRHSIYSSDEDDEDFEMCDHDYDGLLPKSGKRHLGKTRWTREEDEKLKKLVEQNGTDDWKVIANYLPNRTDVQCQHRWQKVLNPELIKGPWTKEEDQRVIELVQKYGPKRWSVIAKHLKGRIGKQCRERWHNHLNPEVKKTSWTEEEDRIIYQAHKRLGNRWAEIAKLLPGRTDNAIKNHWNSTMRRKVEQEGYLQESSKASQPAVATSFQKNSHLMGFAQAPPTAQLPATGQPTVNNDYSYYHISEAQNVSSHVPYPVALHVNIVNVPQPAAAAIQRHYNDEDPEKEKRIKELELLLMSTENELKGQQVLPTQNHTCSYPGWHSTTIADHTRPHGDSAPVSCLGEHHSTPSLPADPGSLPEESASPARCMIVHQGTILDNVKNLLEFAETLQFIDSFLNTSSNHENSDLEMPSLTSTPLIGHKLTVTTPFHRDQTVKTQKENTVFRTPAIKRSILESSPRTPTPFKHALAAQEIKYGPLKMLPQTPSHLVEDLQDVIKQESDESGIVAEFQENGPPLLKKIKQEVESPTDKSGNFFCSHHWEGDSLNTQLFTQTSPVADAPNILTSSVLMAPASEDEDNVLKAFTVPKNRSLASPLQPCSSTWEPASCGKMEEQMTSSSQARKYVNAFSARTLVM
Sequence of Cellular tumor antigen p53 (Homo sapiens) (P04637 whole entry, looked up): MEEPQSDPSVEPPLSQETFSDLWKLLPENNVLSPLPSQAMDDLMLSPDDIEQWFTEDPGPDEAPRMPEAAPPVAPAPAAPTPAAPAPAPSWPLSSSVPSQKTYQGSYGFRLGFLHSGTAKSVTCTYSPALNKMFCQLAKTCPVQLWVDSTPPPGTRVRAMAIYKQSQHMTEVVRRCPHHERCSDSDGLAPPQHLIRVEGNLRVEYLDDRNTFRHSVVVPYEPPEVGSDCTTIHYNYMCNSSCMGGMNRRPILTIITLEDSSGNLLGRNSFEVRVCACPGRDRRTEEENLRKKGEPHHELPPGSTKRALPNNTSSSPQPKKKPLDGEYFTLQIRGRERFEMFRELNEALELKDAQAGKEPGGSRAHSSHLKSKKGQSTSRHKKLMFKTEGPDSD
Sequence of Myc proto-oncogene protein (Homo sapiens) (P01106 whole entry, looked up): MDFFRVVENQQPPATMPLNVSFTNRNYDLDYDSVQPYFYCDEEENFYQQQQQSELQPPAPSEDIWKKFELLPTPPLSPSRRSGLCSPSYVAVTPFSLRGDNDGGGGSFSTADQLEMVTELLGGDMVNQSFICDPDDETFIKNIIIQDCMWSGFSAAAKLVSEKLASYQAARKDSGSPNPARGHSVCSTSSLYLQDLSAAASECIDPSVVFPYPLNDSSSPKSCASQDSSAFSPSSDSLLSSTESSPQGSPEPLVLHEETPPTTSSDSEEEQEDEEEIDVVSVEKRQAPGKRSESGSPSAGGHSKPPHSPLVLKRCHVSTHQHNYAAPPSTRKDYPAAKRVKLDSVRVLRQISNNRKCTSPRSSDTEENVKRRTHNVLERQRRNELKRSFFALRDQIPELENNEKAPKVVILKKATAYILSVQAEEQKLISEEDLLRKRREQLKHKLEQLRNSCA
Sequence of Nuclear respiratory factor 1 (Homo sapiens) (Q16656 whole entry, looked up): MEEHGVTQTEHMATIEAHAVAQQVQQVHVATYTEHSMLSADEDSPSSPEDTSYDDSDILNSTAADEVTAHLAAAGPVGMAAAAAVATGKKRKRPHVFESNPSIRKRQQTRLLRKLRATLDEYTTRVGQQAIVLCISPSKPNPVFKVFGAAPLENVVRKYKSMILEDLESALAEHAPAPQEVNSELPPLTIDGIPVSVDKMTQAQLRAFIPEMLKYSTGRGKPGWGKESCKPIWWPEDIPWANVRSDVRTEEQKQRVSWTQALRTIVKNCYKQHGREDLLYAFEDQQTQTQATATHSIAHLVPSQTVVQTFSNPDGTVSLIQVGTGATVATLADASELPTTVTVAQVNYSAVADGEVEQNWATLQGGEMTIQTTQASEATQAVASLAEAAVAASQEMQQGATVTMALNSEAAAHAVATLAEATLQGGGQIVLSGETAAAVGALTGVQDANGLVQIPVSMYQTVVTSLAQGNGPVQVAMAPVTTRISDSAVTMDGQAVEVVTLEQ
Sequence of Hepatocyte nuclear factor 4-alpha (Homo sapiens) (P41235 whole entry, looked up, the tested form may be a part): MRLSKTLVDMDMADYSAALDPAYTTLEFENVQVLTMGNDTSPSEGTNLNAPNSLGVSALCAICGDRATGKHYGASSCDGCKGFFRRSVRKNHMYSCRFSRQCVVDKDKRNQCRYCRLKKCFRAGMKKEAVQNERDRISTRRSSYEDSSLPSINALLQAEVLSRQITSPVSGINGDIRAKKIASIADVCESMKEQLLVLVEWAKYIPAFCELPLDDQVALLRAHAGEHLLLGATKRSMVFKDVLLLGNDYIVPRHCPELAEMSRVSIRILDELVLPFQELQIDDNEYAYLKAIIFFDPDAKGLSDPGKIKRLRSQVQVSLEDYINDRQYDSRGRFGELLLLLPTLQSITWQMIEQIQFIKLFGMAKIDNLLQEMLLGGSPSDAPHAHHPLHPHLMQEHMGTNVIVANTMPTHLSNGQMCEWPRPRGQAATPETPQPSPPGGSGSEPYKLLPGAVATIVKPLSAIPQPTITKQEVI
Sequence of human Peroxisome Proliferator-activated Receptor alpha (PPARa), PPARA (gene 5465) (Q07869 whole entry, looked up, the tested form may be a part): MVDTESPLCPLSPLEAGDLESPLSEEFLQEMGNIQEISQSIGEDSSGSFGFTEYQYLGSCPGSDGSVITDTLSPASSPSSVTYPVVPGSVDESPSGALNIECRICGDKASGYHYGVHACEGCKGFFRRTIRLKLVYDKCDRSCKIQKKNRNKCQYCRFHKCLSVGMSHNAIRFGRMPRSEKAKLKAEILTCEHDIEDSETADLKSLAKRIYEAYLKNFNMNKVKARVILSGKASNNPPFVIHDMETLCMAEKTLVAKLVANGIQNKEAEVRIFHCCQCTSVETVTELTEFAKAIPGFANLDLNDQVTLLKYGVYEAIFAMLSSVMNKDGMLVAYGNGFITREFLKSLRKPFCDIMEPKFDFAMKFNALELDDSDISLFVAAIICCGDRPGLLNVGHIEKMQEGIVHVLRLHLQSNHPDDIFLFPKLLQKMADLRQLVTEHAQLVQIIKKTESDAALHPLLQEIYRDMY
Sequence of human Peroxisome Proliferator-activated Receptor delta (PPARd), PPARD (gene 5467) (Q03181 whole entry, looked up, the tested form may be a part): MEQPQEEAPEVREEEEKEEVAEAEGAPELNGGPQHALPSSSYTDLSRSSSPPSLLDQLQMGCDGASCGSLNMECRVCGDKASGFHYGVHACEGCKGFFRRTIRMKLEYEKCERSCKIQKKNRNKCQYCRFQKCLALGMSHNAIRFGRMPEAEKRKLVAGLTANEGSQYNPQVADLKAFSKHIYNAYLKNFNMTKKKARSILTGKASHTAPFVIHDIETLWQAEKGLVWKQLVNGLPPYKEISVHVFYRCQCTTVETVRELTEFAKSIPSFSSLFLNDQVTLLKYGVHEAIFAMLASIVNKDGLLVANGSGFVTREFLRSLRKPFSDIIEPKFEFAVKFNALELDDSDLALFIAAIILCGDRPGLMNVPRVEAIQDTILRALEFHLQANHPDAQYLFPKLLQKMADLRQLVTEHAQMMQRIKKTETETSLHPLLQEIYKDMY

For `O=Cc1cccc(Oc2ccccc2)c1`, the compound was classed as inactive in test [1], in [2], in [3], in test [4], in test [5] and in test [6]. Besides, the outcome in [7], in test [8], in [9], in test [10], in test [11] and in [12] was inactive. The outcome in test [13], in test [14] and in test [15] was inactive.

Regarding `O=C1C2(Cl)C3(Cl)C4(Cl)C(Cl)(Cl)C5(Cl)C3(Cl)C1(Cl)C5(Cl)C24Cl` (stereo not given), the result in [1], in test [2], in [3], in test [4], in test [5] and in test [6] was inactive. The result in test [7], in test [8], in [9], in test [10], in test [16] and in [17] was inactive. The result in [19] was inactive. For the same compound, the concentration at half-maximal activity (AC50) in test [4] was 18.9 µM (active); in [7], 17.2 µM (active); in test [9], 16.5 µM (active); in test [10], 6.04 µM (active); in test [16] it was 16.7 µM (active); in test [11] it was 7.03 µM (active). Further, the values for the AC50 in test [12], in test [18] and in test [13] were 7.28 µM (active), 10.2 µM (active) and 10.4 µM (active), respectively.

As to `CCOC(=O)/C=C(C)/C=C/C[C@@H](C)CCCC(C)C`, the call in test [1], in [2], in [3], in test [17] and in [19] was inactive. Also, the AC50 is 125 µM (active) in test [4]; 152 µM (active) in test [5]; 65.2 µM (active) in test [6]; 180 µM (active) in [7]; 182 µM (active) in test [8]; 43.2 µM (active) in test [9]. Also, the AC50 was 56.5 µM (active) in [10]; 25 µM (active) in [16]; 15.6 µM (active) in test [11]; 33.1 µM (active) in [12]; 26.6 µM (active) in test [18]; 30 µM (active) in [13]. Further, the AC50 in test [14] was 64.9 µM (active).

Consider `CN(CCCC(=O)c1cccnc1)N=O`, for which the outcome in [1], in test [2], in test [3], in [5], in test [6] and in test [7] was inactive. The compound was called inactive in [8], in test [9], in [10], in [17], in test [14] and in test [19].

In the case of `NC(=S)Nc1ccccc1`, the outcome in [1], in test [2], in test [3], in test [5], in test [6] and in test [7] was inactive. In addition, the result in test [8], in [9], in test [16], in [11], in test [12] and in test [13] was inactive. For the same compound, the call in test [14], in test [19] and in [15] was inactive.

With `Clc1nc(Cl)nc(Cl)n1`, the compound was called inactive in [1], in test [2], in [3], in [4], in test [5] and in [6]. The compound was called inactive in test [7], in [8], in [9], in test [10], in test [16] and in [17]. For the same compound, the compound was called inactive in test [14] and in test [19].

For the compound `ClCc1ccccn1`, the compound was classed as inactive in [1], in test [2], in test [3], in [5], in [6] and in test [7]. Also, the compound was classed as inactive in [8], in test [17], in [14] and in [19]. The figures for the AC50 in test [10] and in [16] were 44.3 µM (active) and 59.6 µM (active), respectively.

`CC12CC1(C)C(=O)N(c1cc(Cl)cc(Cl)c1)C2=O` (stereo not given): the result in [1], in [2], in test [3], in [4], in test [5] and in test [6] was inactive. Besides, the result in test [7], in test [8], in test [9], in test [16], in test [17] and in test [11] was inactive. Further, the outcome in [12], in test [13], in [14], in test [19] and in test [15] was inactive.
